{"source": "PubChem BioAssay (NCI)", "note": "About 83,000 compounds went through this panel and 20% of them were active in at least one assay; those are over-represented in the sample as a whole.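 Cell lines were cultured in 96-well plates, exposed to a single compound concentration, and assessed for percent growth 48 hours later.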 A number with no mark means an inactive call. The calls were made as follows: active = growth percent below 10; inactive = the rest.", "data": [{"test_system": "OVCAR-8 ovarian", "test": "NCI-60 one-dose screen, 48 h (100 = growth as untreated, 0 = no growth, -100 = all killed)", "settings": "10 µM unless noted", "units": {"growth": "%"}, "values": [{"smiles": "O=C(/C=C/c1cccc(O)c1)c1ccccc1O", "growth": 92.9}, {"smiles": "Cc1cc(C)nc(NC(N)=NCCc2ccccc2)n1", "growth": 53.4}, {"smiles": "O=C(N/N=C\\c1ccccc1O)C1CC1", "growth": 93.5}, {"smiles": "CC(C)=CCC/C(C)=C/CC/C(C)=C/CC/C(C)=C/CSC[C@H](NC(=O)CCCCCN1CCN(C)CC1)C(=O)NC1CCCCC1", "growth": 90.3}, {"smiles": "Oc1cccc2oc(=S)[nH]c12", "growth": 112}, {"smiles": "COc1ccc(C(=O)c2cc(OC)c(OC)c(OC)c2)cc1/C=C/C(=O)c1cc(OC)c(OC)c(OC)c1", "growth": 86.7}, {"smiles": "Clc1ccc2[nH]cc(-c3nc(-c4c[nH]c5ncccc45)cs3)c2c1", "growth": 46.2}, {"smiles": "O=C(NC1=CC(=O)c2ccccc2C1=O)c1ccccc1", "growth": 22.4}, {"smiles": "COc1ccc2[nH]cc(-c3nc(-c4c[nH]c5ncccc45)cs3)c2c1", "growth": 44.8}, {"smiles": "C#Cc1cc2c(N)c(C(=O)c3cc(OC)c(OC)c(OC)c3)[nH]c2cc1OC", "growth": 47.8}, {"smiles": "COc1cc2[nH]c(C(=O)c3cc(OC)c(OC)c(OC)c3)c(N)c2cc1C#CCO", "growth": 31.7}, {"smiles": "Cn1c2c(c3ccc(Cl)cc31)-n1cccc1C2=O", "growth": 83.5}, {"smiles": "Cn1cc(-c2nc(-c3cn(C)c4ncccc34)cs2)c2cc(F)ccc21", "growth": 54.6}, {"smiles": "Oc1ccccc1/C=N\\NC(=S)Nc1ccc(F)cc1", "growth": 21.9}, {"smiles": "CC1c2ccccc2N(S(=O)(=O)c2ccccc2)C1C", "note": "(centres undefined)", "growth": 103}, {"smiles": "CC(C)=CCC/C(C)=C/CC/C(C)=C/CSC[C@H](NC(=O)CCCCCN1CCN(C)CC1)C(=O)NC1CCCCCC1", "growth": 80.7}, {"smiles": "O=[N+]([O-])c1ccc(/C=N\\Nc2ccccc2)cc1", "growth": 61.8}, {"smiles": "C(=C\\c1c[nH]c2ccccc12)/c1ccc2ccccc2n1", "growth": 78.7}, {"smiles": "Cn1cc(-c2csc(-c3c[nH]c4ccc(F)cc34)n2)c2cccnc21", "growth": 47.6}, {"smiles": "Nc1c(Cl)cc(N=Nc2ccccc2)cc1Cl", "growth": 104}, {"smiles": "CC(=O)O[C@H]1CC[C@@]2(C)[C@@H](CC[C@@H]3[C@@H]2CC(=O)[C@@]2(C)[C@H]3C[C@@H](C3CCCC3=O)[C@@H]2C(C)=O)C1", "note": "(some centres undefined)", "growth": 98.9}, {"smiles": "CC(=O)Oc1ccccc1C(=O)/C=C/c1cccc([N+](=O)[O-])c1", "growth": 77.7}, {"smiles": "O=C(O)c1cccc2c1C(=O)N(c1ccc3c(c1)Cc1ccccc1-3)C2=O", "growth": 107}, {"smiles": "Brc1ccc2[nH]cc(-c3nc(-c4c[nH]c5ncccc45)cs3)c2c1", "growth": 46.3}]}]}
